Out of some 69,000 compounds screened, about 950 (1.4%) showed an effect of 50% or more. This is one part of a sample in which strong results are shown more often than they occur.
tested on: Mycobacterium tuberculosis; experiment: Cornell M. t heat shock assay; assay type: functional, organism-based; set-up: dose or concentration left out as unconfirmed; note: in the data most compounds retested in dose-response had high values

Structure (SMILES)	Percent Effect
CCNC(=O)NCc1ccccc1NS(=O)(=O)c1ccccc1	35.07%
O=C1c2cnc(N3CCOCC3)nc2CN1C1CCS(=O)(=O)C1 (centres undefined)	3.438%
COc1ccccc1CN1CC(O)CN(S(=O)(=O)C(C)C)CC1=O (centres undefined)	61.24%
CNC(=O)CN1CC[C@H]2CN(C(=O)c3cc[nH]n3)C[C@H]2C1.O=C(O)C(F)(F)F	6.516%
CN(Cc1ccccc1OC(F)(F)F)C(=O)C1CC1	6.346%
CNC(=O)CN1CCOCC2(CCCN(Cc3ccc(F)cc3)C2)C1.O=C(O)C(F)(F)F.O=C(O)C(F)(F)F (centres undefined)	-6.144%
Cc1c(NCc2ccccc2C#N)cccc1-n1cnnn1	16.44%
O=C(O)C(F)(F)F.O=C(c1cscn1)N1CCC2(CCN(Cc3cccs3)CC2)C1	3.711%
CN1CC(=O)N(c2ccccc2)CC12CCN(CC1CCOCC1)C2.O=C(O)C(F)(F)F.O=C(O)C(F)(F)F (centres undefined)	3.802%
CCc1ncnc2c1CCN(CC(=O)N(C)C)CC2.O=C(O)C(F)(F)F	-2.001%
CCN1CCC2(CC1)OCCN2C(=O)c1ccc(OC)c(Cl)c1.Cl	7.471%
CCCS(=O)(=O)N1C[C@@H](OCc2ccncc2)[C@H]2OCCC[C@H]21.O=C(O)C(F)(F)F	-14.14%
CC(O)c1cccc(Nc2nc(NCCO)c3ccccc3n2)c1 (centres undefined)	10.04%
CS(=O)(=O)N1CCC(C(=O)NC(Cc2ccsc2)c2ccccn2)CC1 (centres undefined)	-2.015%
CCN(CC)CC1CN(Cc2cccc(C#N)c2)Cc2nccn2C1.O=C(O)C(F)(F)F.O=C(O)C(F)(F)F (centres undefined)	-22.76%
CCCc1cc(=O)[nH]c(-c2cccc(CN3CCN4CCCC4C3)c2)n1 (centres undefined)	0.7345%
CCc1cn[nH]c1C1CCN(c2cc(C)c3cc(OC)ccc3n2)CC1	2.652%
Fc1ccc(COCC2CCN(Cc3ccccn3)CC2)cc1.O=C(O)C(=O)O	-21.79%
COc1ccc(-c2cnc(N)nc2C2CCCNC2)cc1.Cl (centres undefined)	9.716%
Cc1cnn(CC2CCCN2CC(=O)Nc2cc(C)no2)c1 (centres undefined)	35.93%
Cc1nnc(N2CCOC(C)(C(=O)N(C)C)C2)c2ccccc12 (centres undefined)	0.5691%
c1ccc(-c2cc(CN3C[C@H]4CC[C@H]3C4)on2)cc1	7.341%
Cc1cnn(CCNCc2csc(-c3ccccc3)n2)c1	104.4%
N[C@@H]1CCC[C@@H](Oc2ccc(F)cc2Oc2cccc(F)c2)[C@@H]1O	1.479%

Structure (SMILES)	Percent Effect
CCNc1ncc(C(=O)N2CCOC(CCCc3ccccc3)C2)cn1 (centres undefined)	13.88%
CCOC(=O)CSc1nnc([C@@H](N)CC(C)C)o1.Cl	-13.08%
Cn1cc(-c2nc(CNCCn3cccn3)cs2)cn1	-4.068%
COCCN1C(=O)CC(N2CCN(c3ccccc3)CC2)C1=O (centres undefined)	12.72%
NC(=O)C(NC(=O)c1ccc(NC2CC2)nc1)c1ccccc1 (centres undefined)	-7.076%
Cc1nc2ccccc2nc1CN1CCCC1Cn1cncn1 (centres undefined)	3.442%
c1cn(Cc2ccc(N3CCCN(C4CCCC4)CC3)nc2)cn1	1.871%
O=C(CC1CCCO1)NCCCC(=O)Nc1ccc(Cl)cc1 (centres undefined)	63.53%
O=C(O)C(F)(F)F.O=C(c1cccc(F)c1)N1CCC2(CC1)CC(N1CCOCC1)C2	-0.407%
CC(C)C(=O)N1CCC(n2nc(-c3ccco3)ccc2=O)CC1	1.271%
Cc1cnc(N2CCc3c(CNc4ccnc(C)n4)cncc3C2)nc1.Cl	12.07%
CN1C[C@H]2C[C@H](C(=O)Nc3cccnc3)[C@@H](C1)O2	-0.0821%
Cn1cc(CNC2CCc3c(ccc(=O)n3Cc3cccnc3)C2)cn1.O=C(O)C(F)(F)F.O=C(O)C(F)(F)F (centres undefined)	12.8%
CN(Cc1cncnc1)[C@H]1CN(C(=O)c2ccco2)[C@@H]2CCCO[C@@H]21	-2.729%
CCCC(O)CN1CCC(=O)N(C)Cc2cc(F)ccc21 (centres undefined)	66.32%
CC(NCCCN1CCCC1=O)c1ccc(F)cc1N(C)C (centres undefined)	87.91%
Cl.NC1CCc2nc(-c3cccnc3)nc(Nc3ccc(F)cc3)c2C1 (centres undefined)	99.91%
CC(=O)N1CC[C@H]2OCC[C@@]2(C(=O)NCc2cnc(C)cn2)C1	51.19%
OCC1N(Cc2ccc(F)cc2)[C@H]2CC[C@]1(O)CC2 (some centres undefined)	36.63%
CCc1nc(C2CCCN2Cc2nccn2Cc2ccccc2)no1 (centres undefined)	20.06%
CN(Cc1noc(C2CC2)n1)C1CCN(CCc2cnn(C)c2)C1 (centres undefined)	-5.5%
Cc1nc(NC2CCCC2)cc(C2CCN2C(=O)c2ccccn2)n1 (centres undefined)	-9.873%
COc1ccccc1C(=O)N1CCNCC1C(N)=O.Cl (centres undefined)	5.705%
O=C(CCn1cc(Cl)cn1)N1C[C@@H]2CC[C@H](C1)N(Cc1ccccn1)C2	7.885%

Structure (SMILES)	Percent Effect
CCOC(=O)N1CCN(c2nc(CCN)nc3sc(C)c(C)c23)CC1	82.82%
CCOc1nc2cccnc2n(CC(=O)NCCOC)c1=O	5.103%
Cc1nnc(N2CC[C@H]3O[C@H](C(=O)NCc4ccccn4)CC[C@H]32)s1.O=C(O)C(F)(F)F.O=C(O)C(F)(F)F	-4.989%
CCCNC(=O)NC(=O)CNC(C)(C)c1ccc2c(c1)OCCO2	99.39%
N#Cc1cccc(C(=O)N2CC[C@H]3[C@H]2CCN3CC2CC2)c1.O=C(O)C(F)(F)F	-24.15%
CNc1cc(C)nc(-c2cc(NC3CCNCC3)nc3[nH]ccc23)n1	-20.27%
Cc1ccc2c(c1)C(NCc1nnc3n1CCCCC3)CCCO2 (centres undefined)	-13.54%
COc1cc(N2C[C@H]3CCC[C@@H](CN(C)C)[C@H]3C2)ncn1.O=C(O)C(F)(F)F	-30.27%
CCOC(=O)CNC(=O)c1cccnc1Oc1ccc(Cl)cc1	-21.74%
Cc1nc(NCc2noc(C3CCCO3)n2)c2sccc2n1 (centres undefined)	-5.869%
CCOc1ccc2nc(CN3CCOC(CN)C3)ccc2c1 (centres undefined)	16.64%
O=S(=O)(NCCNc1ccc(-n2cccc2)nn1)c1cccs1	103.8%
Cc1ccc(CNC(c2ccccc2)c2nccn2C)cc1.Cl (centres undefined)	106.1%
O=C(O)C(F)(F)F.O=C(O)C(F)(F)F.c1ccc(CO[C@@H]2CC[C@H]3[C@H]2OCCN3Cc2ccsc2)nc1	-28.68%
O=C(O)C(F)(F)F.O=S(=O)(C1CC1)N1C[C@@H]2COC[C@]2(COc2ccccn2)C1	-12.78%
CN1CCCC(c2cccc(-c3cccc(Cl)c3)n2)C1 (centres undefined)	-13.07%
COC1COC2(CCN(Cc3cccc(Cl)c3)CC2)C1.O=C(O)C(F)(F)F (centres undefined)	-14.26%
Cc1cnn(CC2CCCN2CCc2nc3ccccc3c(=O)[nH]2)c1 (centres undefined)	98.35%
Cl.Clc1cccc(N[C@H]2CCCN[C@H]2Cc2ccccc2)c1	104.4%
CN1CCC(CNC(=O)c2cccc(C(F)(F)F)c2)c2ccccc21 (centres undefined)	80.18%
Cc1noc(C2CCN(C(=O)CCc3ccccn3)CC2)n1	13.4%
CN(C)C(=O)N1CCC2(CCCN(Cc3cnn(C)c3)C2)C1.O=C(O)C(F)(F)F (centres undefined)	-9.776%
O=C(CN1CCCC(c2ccn[nH]2)C1)Nc1nc2c(s1)CCC2 (centres undefined)	104%
Cc1ccc(CN(CCCN2CCOCC2)Cc2cnc(C)n2C)o1.O=C(O)CC(O)(CC(=O)O)C(=O)O	-5.16%

Structure (SMILES)	Percent Effect
COCCn1cncc1CN1CCC(C(C)=O)(c2ccccc2)CC1	-3.844%
O=C(O)C1(Oc2ccc(Cl)cc2)CCN(C2CCOCC2)CC1	51.75%
Cn1cc(CNC2CCCOc3c(Cl)cccc32)cn1 (centres undefined)	12.93%
CN(C)c1ccnc(C2CCCN2)n1.Cl (centres undefined)	-9.101%
COc1ccc(CN(C(=O)C2CCOCC2)c2ccncc2)cc1	-4.775%
O=C(Nc1cnccn1)[C@@H]1CC[C@@H]2[C@@H](CCN2Cc2nccs2)O1.O=C(O)C(F)(F)F	0.9525%
CC(Sc1nncn1C)C(=O)NCCCOc1ccc(F)cc1 (centres undefined)	9.016%
COc1ccccc1OCCNCCn1cccn1	-4.408%
Cl.O=C(C1CC1)N1CCOC2(CCNCC2)C1	27.3%
CS(=O)(=O)N1CCN(C(=O)CCC2CCCO2)CC1 (centres undefined)	9.25%
Cc1cnc(CN2CCCCC2c2nc(-c3ccccc3)no2)cn1 (centres undefined)	5.875%
O=C(O)C(F)(F)F.O=C([C@@H]1C[C@@H]2CCN(Cc3ccoc3)C[C@H]2O1)N1CCCC1	5.199%
COc1ccc(CNC(=O)CN2CCc3ccccc32)cc1	-48.79%
CS(=O)(=O)CCC(=O)Nc1cnn(-c2ccccc2Cl)c1	-2.43%
CC(NCc1ccc(OCc2nccn2C)cc1)c1cccnc1 (centres undefined)	-26.18%
COCCC(=O)N1CCC(c2cncc(Oc3cccnc3)n2)CC1	51.38%
Cc1cnc(NS(=O)(=O)c2ccccc2)s1	4.612%
CCCc1nc(NCCc2ccccc2)c2c(n1)c(C)nn2CC	91.68%
Cc1ccc(CN2CCC3(CC2)CN(c2cnn(C)c2)C(=O)CO3)o1.O=C(O)C(F)(F)F	-7.35%
Cc1cccc(CN2C[C@@H](C)[C@@]3(CCN(CC(=O)N(C)C)C3=O)C2)c1.O=C(O)C(F)(F)F	-6.766%
CN(C)c1cccc(CNC(=O)Nc2ccc3[nH]nnc3c2)n1	-8.207%
c1cnc(-c2nc(CNCCn3cccn3)cs2)nc1	-0.9429%

Reference: ChEMBL document CHEMBL3988442, “University of Dundee, Small-Polar-MMV Screening Library” (2021)
